# ChEMBL document CHEMBL4513146, “CO-ADD screening of Karazin Kharkiv National University (Ukraine) compounds”
# Potency and affinity values are given separately.
# Assays:
# Staphylococcus aureus = settings: Concentration 32 ug.mL-1;; ASSAY_TEST Inhibition of Bacterial Growth; detection method Absorption (OD600); MEDIA CAMHB; plate type 384well; NBS; CORNING #3640; time 18 hr
# Escherichia coli = settings: Concentration 32 ug.mL-1;; ASSAY_TEST Inhibition of Bacterial Growth; detection method Absorption (OD600); MEDIA CAMHB; plate type 384well; NBS; CORNING #3640; time 18 hr
SMILES,Inhibition (Staphylococcus aureus) [%],Inhibition (Escherichia coli) [%]
CC(=O)c1cccc(NC(=O)Cn2c(=O)c3nnc(C(C)C)n3c3ccccc32)c1,9.36,0.14
CSc1cccc(NC(=O)Cn2nc3ccc(-c4ccc(C)c(C)c4)nn3c2=O)c1,-11.35,-14.99
CSc1cccc(NC(=O)Cn2nc3c(Sc4ccc(C)cc4C)nccn3c2=O)c1,-13.41,-16.34
COC(=O)c1ccc(NC(=O)Cn2nc3nc(N4CCCCCC4)ccn3c2=O)cc1,7.17,-2.48
